According to PubChem BioAssay (Tox21):
Inconclusive results are not listed. Activity calls are given as the source filed them. Unless noted, calls follow the shape of the dose curve; as a rule, active = well fitted curve in the direction sought with a large enough effect in the repeat runs; inconclusive = weak or mixed curves; inactive = no such curve, though single readings can be large; an effect the other way counts as inactive or inconclusive.

What was measured:
[1] = target: Acetylcholinesterase (Homo sapiens) (UniProt P22303); experiment: Acetylcholinesterase (AChE) small molecule antagonists: enzyme-based qHTS assay (AID 1347397; calls by dose curve; also: nearly all actives have a fitted effect of over 55% in size); details: Potency: AChE enzyme activity inhibition; outcome: AChE enzyme activity inhibition
Outline: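 Colorimetric DTNB read-out of thiocholine released from acetylthiocholine by recombinant human AChE (50 mU/mL as dispensed). Compounds were preincubated 30 min at RT before substrate/DTNB addition, with a 10 min RT reaction.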

[2] = target: Acetylcholinesterase (Homo sapiens) (UniProt P22303); experiment: Acetylcholinesterase (AChE) small molecule antagonists: enzyme-based qHTS assay with human liver microsomes (AID 1347399; calls by dose curve; also: nearly all actives have a fitted effect of over 60% in size); details: Potency: qHTS inhibition; outcome: qHTS inhibition
Outline: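 Recombinant human AChE (50 mU/mL in the enzyme mix) and human liver microsomes (0.25 mg/mL final) were preincubated with compound and NADPH (0.25 mg/mL final) for 30 min at 37 C. Acetylthiocholine/DTNB was then added; thiocholine was read colorimetrically after 10 min at room temperature.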

[3] = qHTS assay for small molecules that induce genotoxicity in human embryonic kidney cells expressing luciferase-tagged ATAD5 (AID 651632); also: nearly all actives have a fitted effect of over 15% in size
Outline: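 Test compounds were delivered by pin tool onto HEK293T reporter cells (2,000/well) expressing ATAD5 fused to luciferase. After 16 hr at 37C, 5% CO2, Amplite was added for 30 min at room temperature and luminescence was measured.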

[4] = qHTS assay for small molecule agonists of the p53 signaling pathway - cell viability (AID 651633; calls by dose curve;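 also: p53RE-bla HCT reporter cells with a stable beta-lactamase p53 reporter; series mostly up to about 83 µM; nearly all actives have a fitted effect of over 30% in size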)
Outline: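 p53RE-bla cells were treated with compound for 16 hours at 37 C. Cytotoxicity was then measured as CellTiter-Glo luminescence after 30 min at room temperature.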

[5] = qHTS assay for small molecule disruptors of the mitochondrial membrane potential - cell viability (AID 720634; calls by dose curve;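 also: human HepG2 liver cancer cells; series mostly up to about 83 µM; nearly all actives have a fitted effect of over 20% in size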)
Outline: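 Same-well counter-screen: following the MMP dye addition, CellTiter-Glo was added to 1 hr compound-treated HepG2 cells and luminescence read after 30 min at room temperature.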

[6] = qHTS assay to test for compound auto fluorescence at 590 nm (red) in HepG2 cells (AID 720674)
Outline: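 Fluorescence at 590 nm emission following 540 nm excitation was recorded from HepG2 wells one hour after compound transfer, with DMSO-only wells as vehicle and Rose Bengal sodium equivalency as the scale.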

[7] = qHTS assay to test for compound auto fluorescence at 535 nm (green) in HepG2 cells (AID 720675)
[8] = qHTS assay to test for compound auto fluorescence at 460 nm (blue) in HEK293 cells (AID 720678)
Outline: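 Blue-channel (Ex/Em 405/460 nm) intensity measured in HEK293 cultures after overnight compound exposure at 37C; signal expressed relative to triamterene. Cells plated 2,000 per well in 10% dialyzed FBS medium and allowed 4-5 hr to attach.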

[9] = qHTS assay to test for compound auto fluorescence at 590 nm (red) in HEK293 cells (AID 720679)
Outline: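 Red-channel autofluorescence (Ex/Em 540/590 nm; Rose Bengal sodium reference) was measured after overnight 37C, 5% CO2 exposure of attached HEK293 cells, 2,000 per well in medium with 10% dialyzed FBS.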

[10] = qHTS assay to test for compound auto fluorescence at 535 nm (green) in HEK293 cells (AID 720680)
[11] = qHTS assay to test for compound auto fluorescence at 535 nm (green) in HEK293 cell free culture (AID 720682)
Outline: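 Compounds were pin-transferred into cell-free DMEM with 10% FBS, and green fluorescence was read at excitation 485 nm and emission 535 nm. Intensities were expressed as fluorescein-equivalent values.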

[12] = qHTS assay to test for compound auto fluorescence at 590 nm (red) in HEK293 cell free culture (AID 720683)
Outline: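 Cell-free wells of DMEM with 10% FBS received compound, and intrinsic fluorescence was read at excitation/emission 540/590 nm. Values expressed as equivalence to Rose Bengal sodium.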

[13] = qHTS assay to test for compound auto fluorescence at 590 nm (red) in HepG2 cell free culture (AID 720684)
Outline: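 Rose Bengal sodium served as the reference for red signal. Test compounds were dispensed into serum-containing MEM (10% FBS) without cells, and plates were read at 540/590 nm.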

[14] = qHTS assay to test for compound auto fluorescence at 460 nm (blue) in HepG2 cell free culture (AID 720685)
Outline: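 Cell-free plates of MEM plus 10% FBS received 23 nL compound or DMSO vehicle; blue-channel (405/460 nm) intensity scored against triamterene as reference fluorophore.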

[15] = qHTS assay to test for compound auto fluorescence at 535 nm (green) in HepG2 cell free culture (AID 720686)
[16] = qHTS assay to test for compound auto fluorescence at 460 nm (blue) in HepG2 cells (AID 720687)
Outline: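 HepG2 cells in MEM with 10% FBS, attached overnight at 37 C, were exposed to compound or DMSO for 1 hr at 37 C, 5% CO2. Blue fluorescence was read at 405/460 nm, with triamterene as reference fluorophore.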

[17] = target: Glucocorticoid receptor (Homo sapiens) (UniProt P04150); experiment: qHTS assay to identify small molecule agonists of the glucocorticoid receptor (GR) signaling pathway (AID 720691; active = well fitted activation curve with a large enough effect in the signal ratio in the repeat runs, not every such curve was filed as active; the % refers to the signal ratio)
Outline: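 A HeLa cervical cancer line expressing GR and a glucocorticoid response element-driven beta-lactamase gene is treated with compounds for 18 h; LiveBLAzer B/G FRET substrate is then applied and fluorescence read.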

[18] = target: Glucocorticoid receptor (Homo sapiens) (UniProt P04150); experiment: qHTS assay to identify small molecule antagonists of the glucocorticoid receptor (GR) signaling pathway (AID 720692; active = well fitted inhibition curve with a large enough effect in the signal ratio in the repeat runs, not every such curve was filed as active; the % refers to the signal ratio)
Outline: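 GRE-bla HeLa line, dex-stimulated (5 nM final). Compound exposure 18 h, 37 C. Beta-lactamase FRET read after 2 h RT substrate.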

[19] = qHTS assay to identify small molecule antagonists of the glucocorticoid receptor (GR) signaling pathway - cell viability counter screen (AID 720693); also: nearly all actives have a fitted effect of over 55% in size
[20] = qHTS assay for identifying genotoxic compounds that show differential cytotoxicity against isogenic chicken DT40 cell lines with known DNA damage response pathways - wild type cell line (AID 743012); also: potency is read from the fitted curve at half-maximal effect; nearly all actives have a fitted effect of over 60% in size
Outline: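 300 wt DT40 cells/well; cpd (DMSO) pintool-transferred after ~0.5 h at 37 C/5% CO2; 40 h incubation; CellTiter-Glo added, 30 min RT; luminescence read.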

[21] = qHTS assay to identify small molecule antagonists of the androgen receptor (AR) signaling pathway using the MDA cell line - cell viability counter screen (AID 743041; also: nearly all actives have a fitted effect of over 45% in size)
Outline: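 Cytotoxicity counter screen: MDA-kb2 AR-luc cells, compound + R1881, 16 h, 37C, 0% CO2; CellTiter-Fluor added at 15.5 h, fluorescence read after 30 min.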

[22] = target: Estrogen receptor (Homo sapiens) (UniProt P03372); experiment: qHTS assay to identify small molecule antagonists of the estrogen receptor alpha (ER-alpha) signaling pathway (AID 743069; active = well fitted curve in the direction sought with a large enough effect in the signal ratio in the repeat runs, not every such curve was filed as active; the % refers to the signal ratio)
Outline: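 Beta-lactamase FRET fluorescence is read after 2 hr at room temperature with LiveBLAzer B/G substrate. Before that, ER-alpha-bla HEK293 cells sit 4 hr after plating, then receive compound plus 17beta-estradiol and incubate 18 hr at 37C.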

[23] = target: Estrogen receptor (Homo sapiens) (UniProt P03372); experiment: qHTS assay to identify small molecule agonists of the estrogen receptor alpha (ER-alpha) signaling pathway (AID 743075; calls by dose curve;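 also: HEK293 GripTite cells with ER-alpha and UAS-driven beta-lactamase reporter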)
[24] = qHTS assay to identify small molecule antagonists of the estrogen receptor alpha (ER-alpha) signaling pathway using the BG1 cell line (AID 743080; calls by dose curve;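 also: BG1 cells stimulated with 17beta-estradiol alongside compound; series mostly up to about 70 µM; nearly all actives have a fitted effect of over 25% in size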)
Outline: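 Luciferase inhibition measured with ONE-Glo after 30 min at RT in BG1Luc4E2 cells given test compounds and 17beta-estradiol for 21.5 h at 37 C; CellTiter-Fluor viability read in the same wells beforehand.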

[25] = qHTS assay to identify small molecule antagonists of the estrogen receptor alpha (ER-alpha) signaling pathway using the BG1 cell line - cell viability counter screen (AID 743081);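 also: compound given together with 17beta-estradiol as the ER stimulus; series mostly up to about 70 µM; nearly all actives have a fitted effect of over 45% in size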
Aromatase (Homo sapiens) = Aromatase (Homo sapiens) (UniProt P11511); experiment: qHTS assay to identify aromatase inhibitors (AID 743083); also: series mostly up to about 70 µM; nearly all actives have a fitted effect of over 55% in size
[26] = qHTS assay to identify aromatase inhibitors - cell viability counter screen (AID 743084);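 also: cells stimulated with testosterone during compound exposure; nearly all actives have a fitted effect of over 55% in size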
[27] = qHTS assay to identify small molecule that activate the aryl hydrocarbon receptor (AhR) signaling pathway - cell viability counter screen (AID 743086);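 also: HepG2 liver cells carrying the AhR DRE luciferase reporter; series mostly up to about 70 µM; nearly all actives have a fitted effect of over 45% in size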
Outline: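 HepG2-AhR-luc (HG2L7.5c1) cells, 4000/well, treated 24 h at 37 C with compound; viability measured as CellTiter-Fluor fluorescence after 30 min in the same wells as the luciferase read.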

Measured: Potency

Chain of Glucocorticoid receptor (Homo sapiens) (P04150 whole entry, looked up): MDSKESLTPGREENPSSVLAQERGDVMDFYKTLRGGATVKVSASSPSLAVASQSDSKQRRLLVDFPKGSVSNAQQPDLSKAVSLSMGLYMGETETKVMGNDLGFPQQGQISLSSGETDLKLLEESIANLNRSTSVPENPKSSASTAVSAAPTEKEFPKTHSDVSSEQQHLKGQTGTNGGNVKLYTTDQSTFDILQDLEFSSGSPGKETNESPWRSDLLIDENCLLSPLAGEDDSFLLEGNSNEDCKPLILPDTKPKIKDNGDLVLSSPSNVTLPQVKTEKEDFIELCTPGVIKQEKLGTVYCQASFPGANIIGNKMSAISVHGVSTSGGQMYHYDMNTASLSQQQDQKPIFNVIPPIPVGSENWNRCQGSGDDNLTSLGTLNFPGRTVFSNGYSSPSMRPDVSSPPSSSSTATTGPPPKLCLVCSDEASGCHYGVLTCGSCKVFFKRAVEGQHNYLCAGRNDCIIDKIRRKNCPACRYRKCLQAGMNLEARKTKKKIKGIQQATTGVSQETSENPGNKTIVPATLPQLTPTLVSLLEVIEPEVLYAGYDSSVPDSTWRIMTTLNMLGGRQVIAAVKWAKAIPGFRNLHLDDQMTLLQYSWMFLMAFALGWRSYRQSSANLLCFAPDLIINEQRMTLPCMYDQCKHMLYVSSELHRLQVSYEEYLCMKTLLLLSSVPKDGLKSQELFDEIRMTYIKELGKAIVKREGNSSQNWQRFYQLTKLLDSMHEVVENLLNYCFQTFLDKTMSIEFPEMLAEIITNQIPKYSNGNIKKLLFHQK
Chain of Estrogen receptor (Homo sapiens) (P03372 whole entry, looked up): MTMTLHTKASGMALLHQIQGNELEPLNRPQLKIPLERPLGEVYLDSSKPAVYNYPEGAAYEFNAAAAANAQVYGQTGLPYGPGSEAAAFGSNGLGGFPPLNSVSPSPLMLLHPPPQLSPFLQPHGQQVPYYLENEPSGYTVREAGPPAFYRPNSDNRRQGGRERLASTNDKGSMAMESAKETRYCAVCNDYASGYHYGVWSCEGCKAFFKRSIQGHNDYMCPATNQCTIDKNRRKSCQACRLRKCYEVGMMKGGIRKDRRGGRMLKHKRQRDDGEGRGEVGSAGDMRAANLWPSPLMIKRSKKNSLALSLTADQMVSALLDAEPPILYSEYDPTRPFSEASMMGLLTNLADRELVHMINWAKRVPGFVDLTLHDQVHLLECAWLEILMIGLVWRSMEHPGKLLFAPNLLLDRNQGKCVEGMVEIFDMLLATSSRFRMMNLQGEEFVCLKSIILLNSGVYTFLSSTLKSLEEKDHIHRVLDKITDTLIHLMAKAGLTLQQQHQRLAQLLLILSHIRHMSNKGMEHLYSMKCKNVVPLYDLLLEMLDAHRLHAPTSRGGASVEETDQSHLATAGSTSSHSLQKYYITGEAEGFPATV
Chain of Acetylcholinesterase (Homo sapiens) (P22303 whole entry, looked up): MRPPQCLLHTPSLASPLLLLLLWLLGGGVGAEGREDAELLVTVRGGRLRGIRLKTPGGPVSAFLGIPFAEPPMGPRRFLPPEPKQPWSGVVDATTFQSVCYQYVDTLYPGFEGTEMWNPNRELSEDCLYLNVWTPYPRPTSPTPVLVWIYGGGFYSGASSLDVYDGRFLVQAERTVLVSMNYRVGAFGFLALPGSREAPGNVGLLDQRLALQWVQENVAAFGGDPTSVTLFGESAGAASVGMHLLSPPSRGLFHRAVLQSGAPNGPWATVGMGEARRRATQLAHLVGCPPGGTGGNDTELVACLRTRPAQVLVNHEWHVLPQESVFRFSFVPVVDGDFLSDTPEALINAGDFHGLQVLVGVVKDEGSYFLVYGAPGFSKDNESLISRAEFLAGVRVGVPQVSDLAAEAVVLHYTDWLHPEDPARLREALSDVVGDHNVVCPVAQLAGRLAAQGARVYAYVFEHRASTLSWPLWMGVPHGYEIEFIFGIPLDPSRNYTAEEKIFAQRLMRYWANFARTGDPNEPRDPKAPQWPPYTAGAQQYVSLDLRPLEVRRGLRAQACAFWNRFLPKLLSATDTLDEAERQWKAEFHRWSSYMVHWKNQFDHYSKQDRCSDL
Chain of Aromatase (Homo sapiens) (P11511 whole entry, looked up): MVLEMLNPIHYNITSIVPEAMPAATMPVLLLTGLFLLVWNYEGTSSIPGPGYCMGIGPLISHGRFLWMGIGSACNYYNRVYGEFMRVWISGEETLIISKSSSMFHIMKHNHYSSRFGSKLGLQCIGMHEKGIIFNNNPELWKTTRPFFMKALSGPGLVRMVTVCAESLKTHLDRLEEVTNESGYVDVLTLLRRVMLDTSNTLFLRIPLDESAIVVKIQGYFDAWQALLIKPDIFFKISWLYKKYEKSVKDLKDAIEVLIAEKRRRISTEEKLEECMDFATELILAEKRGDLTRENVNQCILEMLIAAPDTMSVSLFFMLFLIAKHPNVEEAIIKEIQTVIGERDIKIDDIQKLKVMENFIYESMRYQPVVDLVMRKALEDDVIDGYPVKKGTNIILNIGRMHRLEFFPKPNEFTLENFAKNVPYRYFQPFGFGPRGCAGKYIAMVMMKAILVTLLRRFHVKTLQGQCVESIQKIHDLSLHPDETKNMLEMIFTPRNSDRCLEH

COCCOc1cc2cc(C(=O)NC3CCN(C(C)C)CC3)n(CC(=O)Nc3ccc(Cl)cn3)c2cn1
inactive: [1] | [2]

CC[C@@H](O)C(C[C@@H](C)N(C)C)(c1ccccc1)c1ccccc1
active: [20] 55.1 µM
not listed: [1] | [2]
inactive: all other assays above
